PLAP act = PLAP enzyme activators, biochemical, luminescence, HTS; Alkaline phosphatase, placental type (Homo sapiens), P05187; purified PLAP enzyme, luminescent substrate read-out; stronger effect = higher value; activation fold at 20 µM; 96,000 tested, 1.2% active; AID 696, 2007; in the data active = activation fold above about 2
CYP2C9 inh = blockers of cytochrome P450 2C9 activity – biochemical, luminescence, ADME assay, primary screen | P11712 | CYP2C9 Supersomes, luciferin-H conversion | inhibition, % at 5 µM | 96,000 tested, 20% active | AID 777, 2007;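 active = blocking of liver enzyme CYP2C9 beyond about 50% at 5 µM, limit read from the data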
Target sequence (P11712 whole entry, looked up): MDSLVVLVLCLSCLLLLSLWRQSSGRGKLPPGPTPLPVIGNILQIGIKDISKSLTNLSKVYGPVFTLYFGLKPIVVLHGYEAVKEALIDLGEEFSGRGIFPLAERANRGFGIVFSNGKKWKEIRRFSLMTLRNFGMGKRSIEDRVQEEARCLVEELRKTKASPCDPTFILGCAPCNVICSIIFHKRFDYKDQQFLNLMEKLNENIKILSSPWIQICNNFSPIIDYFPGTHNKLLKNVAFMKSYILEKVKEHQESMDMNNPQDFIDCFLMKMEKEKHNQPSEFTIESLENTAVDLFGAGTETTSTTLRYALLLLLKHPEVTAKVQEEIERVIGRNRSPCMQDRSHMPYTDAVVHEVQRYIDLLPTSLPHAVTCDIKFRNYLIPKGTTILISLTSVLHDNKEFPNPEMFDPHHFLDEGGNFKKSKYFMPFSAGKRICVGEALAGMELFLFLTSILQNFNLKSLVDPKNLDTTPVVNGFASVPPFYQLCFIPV
CYP2C9 activ = human CYP2C9 activators, primary screen, biochemical, luminescence | recombinant CYP2C9, luciferin-H conversion; stronger effect = higher value; factor 1 = untreated enzyme, 0 = blocked | 96,000 tested, 1.4% active | activation factor at 5 µM | Cytochrome P450 2C9 (Homo sapiens), P11712;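 active = activation factor of 2 or more for CYP2C9 at a 5 µM dose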
CYP2C19 activ = human CYP2C19 activators, primary screen, biochemical, luminescence | Cytochrome P450 2C19 (Homo sapiens), P33261 | recombinant CYP2C19, luciferin-H EGE luminescence; stronger effect = higher value; 0 = fully inhibited enzyme, 1 = untreated enzyme | activation factor at 5 µM | 96,000 tested, under 10 active | AID 1025, 2008;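 active = activation factor of at least 2 at 5 µM in the primary screen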
CYP2C19 inhib = blockers of cytochrome P450 2C19 activity – biochemical, luminescence, ADME assay, primary screen | P33261 | CYP2C19 Supersomes, luciferin-H EGE luminescence, 30 min | 96,000 tested, 21% active | AID 778, 2007 | inhibition, % at 5 µM;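 active = CYP2C19 inhibition above a set limit at 5 µM in the primary screen, cut at about 50% in these data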
A number is an active result; – = inactive. Sampled rows, rich in hits. Any-hit rate of the full collection: about 31%.

SMILES	PLAP act	CYP2C9 inh	CYP2C9 activ	CYP2C19 activ	CYP2C19 inhib
CCOC(=O)C1=C(C)NC(SCC(=O)O)=NC1c1ccccc1 (stereo unspecified)	–	–	–	–	–
Cc1cc2oc(=O)cc(CSc3nc(N)cc(N)n3)c2cc1C	–	–	–	–	–
CCCN(Cc1ccc(N(CC)CC)cc1)CC1CC1	–	–	–	–	–
CC(C)c1[nH]nc2c1C(c1ccc(OC(=O)c3ccco3)cc1)C(C#N)=C(N)O2 (stereo unspecified)	–	73	–	–	74
O=C(CNC1CCCCCC1)Nc1ccccc1N1CCCCC1	–	–	–	–	57
COc1cccc2cc(C(=O)n3ccc(C)n3)c(=O)oc12	–	–	–	–	–
O=C(CSc1nc2ccccc2c(=O)n1-c1ccccc1)N1CCN(CCO)CC1	–	–	–	–	–
CCOc1ccc(NC2=C(Cl)C(=O)N(Cc3ccccc3)C2=O)cc1	–	–	–	–	–
COc1ccccc1N1CCN(C(=O)c2oc3cc(C)c(C)cc3c2C)CC1	–	73.6	–	–	–
Cc1cc(Cl)ccc1N=c1ssnc1Cl	–	–	–	–	–
O=C(c1cccc(F)c1)N1CCN(c2cc(N3CCCCC3)c(F)cc2[N+](=O)[O-])CC1	–	89	–	–	91
CSc1ccc(S(=O)(=O)N2CCN(Cc3ccc4c(c3)OCO4)CC2)cc1	–	–	–	–	–
Cc1cccc(CS(=O)(=O)Cc2ccc(C(=O)NCc3cccnc3)o2)c1	–	–	–	–	82
CCOC(=O)c1ccc(OCc2nc(-c3cccs3)no2)cc1	–	67	–	–	–
Cn1nnc2cc(NC(=O)N3CC4(C)CC3CC(C)(C)C4)ccc21 (stereo unspecified)	–	–	–	–	–
COc1ccccc1NS(=O)(=O)c1ccc(NC(=O)c2nc3nc(C)cc(C(F)F)n3n2)cc1	–	61.1	–	–	–
O=S(=O)(Cc1ccc(Cl)cc1)N1CCN(Cc2ccccc2)CC1	–	–	–	–	–
CCCNC(=O)c1cc2c(C(F)(F)F)nn(C)c2s1	–	–	–	–	–
CCOc1ccccc1N(C(=O)CNS(=O)(=O)c1ccccc1)C(CC)C(=O)NCc1ccco1 (stereo unspecified)	–	–	–	–	–
COC(=O)c1ccccc1NC(=O)CSc1nnc(C(C)NC(=O)c2ccc(Cl)cc2Cl)n1C (stereo unspecified)	–	–	–	–	–
CC(C)CNS(=O)(=O)c1ccc(CCC(=O)O)cc1	–	–	–	–	–
COC(=O)C1CCCN1C(=O)c1cccs1 (stereo unspecified)	–	–	–	–	–
CCc1ccc(NC(=O)N(CCCN2CCOCC2)C(C)c2cc3cccc(OC)c3o2)cc1 (stereo unspecified)	–	68.4	–	–	–
O=C(CNCCC1=CCCCC1)Nc1ccccc1N1CCCCC1	–	86	–	–	93
CCCc1cc(=O)[nH]c(Nc2ccc(O)cc2)n1	–	–	–	–	–
SMILES	PLAP act	CYP2C9 inh	CYP2C9 activ	CYP2C19 activ	CYP2C19 inhib
COc1cc2c(C)nc(C)c(C#N)c2cc1OC	–	–	–	–	–
O=C(NC1=NCCS1)c1cc2ccccc2o1	–	–	–	–	–
O=C(CCc1nc(-c2ccccc2)no1)NC1CCCCC1	–	–	–	–	–
O=C(CSc1nc(-c2ccccc2)nc2c1CCCC2)N1CCOCC1	–	–	–	–	–
CC1CCc2nc(NC(=O)c3ccc(S(=O)(=O)N4CCCc5ccccc54)cc3)sc2C1 (stereo unspecified)	–	54	–	–	–
CNc1sc(C(=O)c2cccs2)c(N)c1-c1nc2ccccc2s1	–	67	–	–	–
COc1ccc2c(C)cc(N3CCOCC3)nc2c1	–	–	–	–	–
COc1ccc(Nc2ncnc3c2oc2ccccc23)cc1	–	–	–	–	54.6
CCOc1ccc(-c2nnn(CC(=O)NCc3ccco3)n2)cc1	–	–	–	–	–
NC(=O)c1cc2n(n1)C(C(F)(F)F)CC(c1ccco1)N2 (stereo unspecified)	–	–	–	–	–
COc1ccc(S(=O)(=O)N(C)Cc2cccs2)cc1Br	–	–	–	–	96.4
COc1cc(C2C(C#N)=C(N)N(Nc3ccccc3)C3=C2C(=O)CC(C)(C)C3)ccc1OCc1ccccc1 (stereo unspecified)	–	79.1	–	–	–
O=[N+]([O-])c1cc([N+](=O)[O-])c(N2CCOCC2)cc1NCc1ccccc1	–	86	–	–	–
O=C(C1CCCN(S(=O)(=O)c2cccc3nsnc23)C1)N1CCc2ccccc21 (stereo unspecified)	–	73.9	–	–	52.5
COc1ccccc1N1CCN(C(=O)c2cc(-c3ccco3)on2)CC1	–	76	–	–	92
CCOC(=O)Cn1c(=O)c2c(nc(N3CCCCC3)n2C)n(C)c1=O	–	55	–	–	–
Cn1c(=O)c2c(nc(-n3ccnc3)n2Cc2ccc(Cl)cc2Cl)n(C)c1=O	–	80	–	–	60
Cc1ccc(-c2cc(C(F)F)n3ncc(C(=O)N4CCN(c5ccccn5)CC4)c3n2)cc1	–	56.8	–	–	–
Cc1ccc2c(c1)c1c3n2CCN(C(=O)C2CC2)C3CCC1 (stereo unspecified)	–	50	–	–	–
Cc1cccc(C)c1NC(=O)Cn1nc(-c2ccccc2)nc1-c1ccccc1	–	66	–	–	–
COc1cc2c(cc1OC)CN(C(=O)CC1CC3CCC1C3)CC2 (stereo unspecified)	–	–	–	–	–
CS/C(=N\S(=O)(=O)c1cccs1)Nc1ccc(N2CCOCC2)cc1	–	–	–	–	–
COc1ccc(C2C(C#N)=C(C)NC3=C2C(=O)c2ccccc23)cc1 (stereo unspecified)	–	–	–	–	–
O=C(COC(=O)c1cc(-c2cccs2)nc2ccccc12)NCc1ccco1	–	90	–	–	54
CC(C)(C)C1CCC(=O)C(C2(O)C(=O)Nc3ccccc32)C1 (stereo unspecified)	–	–	–	–	–
SMILES	PLAP act	CYP2C9 inh	CYP2C9 activ	CYP2C19 activ	CYP2C19 inhib
CCCN(CC(=O)Nc1c(C)cccc1CC)C(=O)SCC	–	–	–	–	59.9
Cc1ccccc1CSc1nnc(-c2ccco2)n1Cc1ccco1	–	–	–	–	65.9
Cc1ccc2nc(Nc3nc(CSc4nnnn4-c4ccccc4)cc(=O)[nH]3)nc(C)c2c1	2.8	79.7	–	–	67.0
COC(=O)c1ccc(NC(=O)CSc2n[nH]c(-c3ccncc3)n2)cc1	–	95	–	–	–
CCOC(=O)c1ccc(NC(=O)c2ccccc2)cc1	–	–	–	–	–
CCOc1ccc(C2c3c(oc4ccccc4c3=O)C(=O)N2CCCN2CCOCC2)cc1 (stereo unspecified)	–	–	–	–	–
O=C(COC(=O)C12CC3CC(CC(C3)C1)C2)Nc1ncc(Cl)cc1Cl	–	–	–	–	79
CCOC(=O)C1CCN(CC(=O)Nc2c(C(=O)OC)[nH]c3ccccc23)CC1	–	–	–	–	73
O=C(C1CC1)N1CCc2cc(Br)cc(S(=O)(=O)NC3CCCCC3)c21	–	–	–	–	–

High-throughput results from PubChem BioAssay.
